In PubChem BioAssay:
Active and inactive are the calls of the source. Unless noted, the rule behind the calls is not given here.

Key:
[1] = compound effects on lung adenocarcinoma cell viability – A549, calcein-AM fluorescence, 48 h, basal, profiling panel (AID 1162); details: higher = more signal; note: test concentration not given here
[2] = compound effects on differentiated 3T3-L1 adipocyte viability – cell-based, 3T3-L1 adipocytes, calcein-AM fluorescence, 48 h, basal, profiling panel (AID 1163); details: 3T3-L1 adipocytes viability, higher = more signal; note: test concentration not given here
[3] = compound effects on hepatocellular carcinoma cell viability – HepG2, calcein-AM fluorescence, 48 h, basal, profiling panel (AID 1164); details: higher = more signal; note: test concentration not given here
[4] = compound effects on multiple myeloma cell viability – MM1S, calcein-AM fluorescence, 48 h, basal, profiling panel (AID 1165); details: higher = more signal;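 note: viability of MM1S multiple myeloma cells under basal unstimulated conditions; test concentration not given here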
[5] = calcein-AM signal in unstimulated myeloma cells – cell-based, calcein-AM fluorescence, 48 h, PK04 Diversity Set, profiling panel (AID 1166); details: RPMI8226 myeloma viability, higher = more signal;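 note: cells grown under basal conditions without added stimulus; test concentration not given here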
[6] = JC-1 mitochondrial signal, unstimulated HepG2 cells – cell-based, JC-1 fluorescence, 24 h, 100 nL compound, profiling panel (AID 1167); details: HepG2 mitochondrial potential, higher = more signal; note: test concentration not given here
[7] = JC-1 mitochondrial signal, unstimulated adipocytes – cell-based, JC-1 fluorescence, 3T3-L1 adipocytes, 24 h, 100 nL compound, profiling panel (AID 1168); details: JC-1 mitochondrial fluorescence, higher = more signal, called active from +8 up or from −8 down; note: test concentration not given here
[8] = JC-1 mitochondrial signal, unstimulated myeloma cells – cell-based, JC-1 fluorescence, RPMI8226, 24 h, 100 nL compound, profiling panel (AID 1169); details: JC-1 mitochondrial potential fluorescence, higher = more signal; note: test concentration not given here
[9] = JC-1 mitochondrial signal, unstimulated MM1S myeloma – cell-based, JC-1 fluorescence, 24 h, 100 nL compound, profiling panel (AID 1170); details: MM1S mitochondrial potential, higher = more signal; note: test concentration not given here
[10] = resazurin metabolic signal in A549 cells – cell-based, resazurin fluorescence, 24 h, PK04 Diversity Set, profiling panel (AID 1171); details: A549 viability, higher = more signal, called active from +8 up or from −8 down; note: test concentration not given here
[11] = resazurin metabolic signal in HepG2 cells – cell-based, resazurin fluorescence, 24 h, PK04 Diversity Set, profiling panel (AID 1172); details: HepG2 viability, higher = more signal; note: test concentration not given here
[12] = budding yeast growth changes without added modifier – OD600, strain BY4716, 24 h, basal condition, primary screen (AID 1173); details: S. cerevisiae BY4716 growth, OD600, 24 h; higher = more signal, called active from +8 up or from −8 down
[13] = viability profiling in MM1S myeloma cells – cell-based, resazurin fluorescence, basal, 24 h, PK04 Diversity Set, profiling panel (AID 1174); details: higher = more signal, called active from +8 up or from −8 down; note: test concentration not given here
[14] = biological target: Dihydroorotate dehydrogenase (quinone), mitochondrial (Plasmodium falciparum (isolate 3D7)) (UniProt Q08210); assay: inhibition of P. falciparum DHODH – biochemical, C-terminal His tag, absorbance 600 nm, primary screen (AID 1175); details: PfDHODH enzyme, DCIP absorbance 600 nm; higher = more signal, called active from +8 up or from −8 down;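 note: recombinant parasite enzyme with a five histidine tag at its C terminus; test concentration not given here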
Dihydroorotate dehydrogenase (quinone), mitochondrial (Plasmodium falciparum (isolate 3D7)), sequence (Q08210 whole entry, looked up): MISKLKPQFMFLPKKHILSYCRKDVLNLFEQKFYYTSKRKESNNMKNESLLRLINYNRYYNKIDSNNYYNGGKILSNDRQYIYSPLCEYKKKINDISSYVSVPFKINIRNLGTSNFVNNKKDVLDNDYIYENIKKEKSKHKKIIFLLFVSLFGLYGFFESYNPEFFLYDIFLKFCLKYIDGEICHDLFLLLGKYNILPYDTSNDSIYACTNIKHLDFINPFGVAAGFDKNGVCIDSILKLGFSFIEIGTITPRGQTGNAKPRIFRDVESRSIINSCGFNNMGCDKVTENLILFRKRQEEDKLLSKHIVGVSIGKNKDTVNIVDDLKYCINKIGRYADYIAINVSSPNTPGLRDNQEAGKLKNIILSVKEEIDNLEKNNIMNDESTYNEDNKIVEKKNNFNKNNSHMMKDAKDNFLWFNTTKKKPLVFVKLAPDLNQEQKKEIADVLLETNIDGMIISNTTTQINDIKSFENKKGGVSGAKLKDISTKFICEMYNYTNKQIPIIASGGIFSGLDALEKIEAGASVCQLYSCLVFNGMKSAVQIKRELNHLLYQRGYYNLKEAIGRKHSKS

[15] = inhibition of PAO1 biofilm formation – strain PAO1, LB-PBS medium, absorbance 600 nm, primary screen (AID 1176); note: test concentration not given here; details: P. aeruginosa PAO1 growth/biofilm, A600, 12 h; higher = more signal
[16] = growth modulation of vineyard yeast isolate – strain RM11-1a, OD600, basal, 24 h, primary screen (AID 1177);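 note: cultures grown under basal conditions with no added stressor; test concentration not given here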; details: S. cerevisiae RM11-1a growth, OD600, 24 h; higher = more signal, called active from +8 up or from −8 down
[17] = growth of efflux-deficient E. coli DRC39 – strain DRC39, OD650, 24 h, E. coli filamentation inducers, primary screen (AID 1178);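 note: growth measured as culture turbidity by optical density at 650 nm; test concentration not given here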; details: E. coli DRC39 acrAB, higher = more signal, called active from +8 up or from −8 down
[18] = growth of efflux-deficient E. coli DRC39 – strain DRC39, OD650, 48 h, E. coli filamentation inducers, primary screen (AID 1179);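 note: screen aims at cell division blockers that make cells filament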; details: E. coli DRC39 delta-acrAB growth, higher = more signal, called active from +8 up or from −8 down
[19] = viability profiling in RPMI8226 myeloma cells – cell-based, resazurin fluorescence, basal, 24 h, PK04 Diversity Set, profiling panel (AID 1180); details: higher = more signal;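 note: RPMI8826 multiple myeloma cell line at 5000 cells per well; test concentration not given here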
[20] = biological target: E3 ubiquitin-protein ligase XIAP (Homo sapiens) (UniProt P98170); assay: small molecules binding XIAP protein – biophysical, small-molecule microarray, fluorescence 635 nm, primary screen (AID 1181); details: higher = more signal;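 note: score merges 667 nm emission and signal to noise over triplicate slides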
E3 ubiquitin-protein ligase XIAP (Homo sapiens), sequence (P98170 whole entry, looked up): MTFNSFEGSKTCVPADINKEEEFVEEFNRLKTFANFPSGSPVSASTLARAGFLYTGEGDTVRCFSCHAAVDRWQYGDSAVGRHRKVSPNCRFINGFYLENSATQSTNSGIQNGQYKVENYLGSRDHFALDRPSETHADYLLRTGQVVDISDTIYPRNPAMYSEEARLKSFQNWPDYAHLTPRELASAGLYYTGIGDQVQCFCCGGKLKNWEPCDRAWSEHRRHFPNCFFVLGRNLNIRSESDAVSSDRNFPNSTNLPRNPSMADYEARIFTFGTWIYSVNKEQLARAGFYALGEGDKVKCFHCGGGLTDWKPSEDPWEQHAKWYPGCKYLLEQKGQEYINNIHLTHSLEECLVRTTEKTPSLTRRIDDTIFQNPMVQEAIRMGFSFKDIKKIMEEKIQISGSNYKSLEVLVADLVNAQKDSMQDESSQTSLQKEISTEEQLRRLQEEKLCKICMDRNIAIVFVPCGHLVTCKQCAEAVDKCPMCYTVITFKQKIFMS

Compound: C=C(C(=O)CC[C@@H](OC(=O)c1cccnc1)c1ccc(CO)o1)C(C)C
- z-score [1]: -0.628
- z-score [2]: 0.153
- z-score [3]: -0.545
- z-score [4]: -1.06
- z-score [5]: -0.56
- z-score [6]: -1.3
- z-score [7]: 0.0907 (inactive)
- z-score [8]: 0.283
- z-score [9]: 0.48
- z-score [10]: -0.297 (inactive)
- z-score [11]: 0.158
- z-score [12]: -0.708 (inactive)
- z-score [13]: 0.285 (inactive)
- composite z-score [14]: -0.0661 (inactive)
- z-score [15]: 0.437 (inactive)
- z-score [16]: 0.113 (inactive)
- z-score [17]: -0.391 (inactive)
- z-score [18]: -0.562 (inactive)
- z-score [19]: 0.594
- composite z-score [20]: 0.396

Compound: C[N+](C)(C)CCCCNC(=O)[C@H]1C[C@H]2C(=O)N3CCC[C@H]3C(=O)N2[C@H]1c1ccc(O)cc1
- z-score [1]: -0.814
- z-score [2]: 0.0179
- z-score [3]: -0.674
- z-score [4]: -0.642
- z-score [5]: -0.772
- z-score [6]: -1.1
- z-score [7]: -1.5 (inactive)
- z-score [8]: 0.0553
- z-score [9]: -0.38
- z-score [10]: 0.0558 (inactive)
- z-score [11]: 0.0897
- z-score [12]: 1.06 (inactive)
- z-score [13]: -1.13 (inactive)
- composite z-score [14]: -30.3 (active)
- z-score [15]: 0.146 (inactive)
- z-score [16]: 0.266 (inactive)
- z-score [17]: 0.0346 (inactive)
- z-score [18]: -0.322 (inactive)
- z-score [19]: -0.977
- composite z-score [20]: 0.455

Compound: COc1ccccc1CN1C(=O)c2ccccc2[C@](Cc2ccccc2I)(C(=O)NC2CC2)[C@@H]1c1ccc(CO)cc1
- z-score [1]: -0.741
- z-score [2]: -0.475
- z-score [3]: -0.468
- z-score [4]: -0.664
- z-score [5]: -1.54
- z-score [6]: 1.32
- z-score [7]: 0.424 (inactive)
- z-score [8]: -1.04
- z-score [9]: -0.508
- z-score [10]: -0.264 (inactive)
- z-score [11]: -0.246
- z-score [12]: 0.329 (inactive)
- z-score [13]: -0.185 (inactive)
- composite z-score [14]: 0.629 (inactive)
- z-score [15]: 0.0714 (inactive)
- z-score [16]: 1.66 (inactive)
- z-score [17]: 0.127 (inactive)
- z-score [18]: 0.877 (inactive)
- z-score [19]: -0.198
- composite z-score [20]: 0.591

Compound: C=C(CCCC)/C(=C/C[C@H](OC(C)=O)c1ccc(CO)o1)c1cc(C(=O)OC)ccc1OC
- z-score [1]: -0.0865
- z-score [2]: 1.03
- z-score [3]: -0.888
- z-score [4]: -2.21
- z-score [5]: -2.15
- z-score [6]: -0.854
- z-score [7]: -0.356 (inactive)
- z-score [8]: 0.292
- z-score [9]: 0.6
- z-score [10]: -0.684 (inactive)
- z-score [11]: -0.577
- z-score [12]: -0.31 (inactive)
- z-score [13]: -0.871 (inactive)
- composite z-score [14]: -2.01 (inactive)
- z-score [15]: 0.0842 (inactive)
- z-score [16]: 0.0837 (inactive)
- z-score [17]: -0.729 (inactive)
- z-score [18]: -0.776 (inactive)
- z-score [19]: -0.641
- composite z-score [20]: -0.322

Compound: COC(=O)[C@@]1(Cc2ccc(F)cc2)[C@H]2c3cc(C(=O)N4CCCC4)n(CCc4ccc(OC)c(Br)c4)c3C[C@H]2CN1C(=O)c1ccccc1
- z-score [1]: -1.58
- z-score [2]: -0.483
- z-score [3]: -2.5
- z-score [4]: -1.66
- z-score [5]: -4.69
- z-score [6]: 0.275
- z-score [7]: -0.317 (inactive)
- z-score [8]: -0.626
- z-score [9]: -2.09
- z-score [10]: -2.3 (inactive)
- z-score [11]: -1.25
- z-score [12]: 0.836 (inactive)
- z-score [13]: -2.83 (inactive)
- composite z-score [14]: -0.163 (inactive)
- z-score [15]: 1.07 (inactive)
- z-score [16]: 0.264 (inactive)
- z-score [17]: -0.588 (inactive)
- z-score [18]: 0.123 (inactive)
- z-score [19]: -4.16
- composite z-score [20]: 0.183

Compound: O=C1NC(=O)C2C1C=CC(C(O)c1cccs1)N2Nc1ccccn1 (stereo not given)
- z-score [1]: 1.74
- z-score [2]: -0.508
- z-score [3]: 0.714
- z-score [4]: 0.119
- z-score [5]: 1.13
- z-score [6]: 0.674
- z-score [7]: 0.112 (inactive)
- z-score [8]: 0.268
- z-score [9]: 0.0729
- z-score [10]: -1.06 (inactive)
- z-score [11]: -0.687
- z-score [12]: 0.0408 (inactive)
- z-score [13]: -1.71 (inactive)
- composite z-score [14]: 0.566 (inactive)
- z-score [15]: 0.916 (inactive)
- z-score [16]: 0.623 (inactive)
- z-score [17]: -0.0795 (inactive)
- z-score [18]: 0.0691 (inactive)
- z-score [19]: 0.398
- composite z-score [20]: 0.174

Compound: CCCC[C@@H]1C[C@H]1[C@@H](NC(=O)c1ccccc1)c1ccc(-c2ccccc2)cc1
- z-score [1]: -1.54
- z-score [2]: -1.15
- z-score [3]: -3.24
- z-score [4]: -2.55
- z-score [5]: -4.26
- z-score [6]: -3.59
- z-score [7]: -0.49 (inactive)
- z-score [8]: -0.568
- z-score [9]: -2.19
- z-score [10]: -1.31 (inactive)
- z-score [11]: -2.26
- z-score [12]: -0.552 (inactive)
- z-score [13]: -2.24 (inactive)
- composite z-score [14]: -0.297 (inactive)
- z-score [15]: 0.122 (inactive)
- z-score [16]: 0.219 (inactive)
- z-score [17]: -0.499 (inactive)
- z-score [18]: -0.293 (inactive)
- z-score [19]: -3.64
- composite z-score [20]: 1.14

Compound: COC(=O)[C@@]1(Cc2ccc(F)cc2)[C@H]2c3cc(C(=O)N(C)C)n(Cc4ccccn4)c3C[C@H]2CN1C(=O)c1ccccc1
- z-score [1]: -1.48
- z-score [2]: 0.311
- z-score [3]: 0.291
- z-score [4]: 0.263
- z-score [5]: -0.519
- z-score [6]: -0.21
- z-score [7]: -0.858 (inactive)
- z-score [8]: -0.715
- z-score [9]: -1.01
- z-score [10]: 0.45 (inactive)
- z-score [11]: 1.15
- z-score [12]: 0.0864 (inactive)
- z-score [13]: 0.548 (inactive)
- composite z-score [14]: -0.171 (inactive)
- z-score [15]: -0.126 (inactive)
- z-score [16]: -0.319 (inactive)
- z-score [17]: -0.389 (inactive)
- z-score [18]: -0.42 (inactive)
- z-score [19]: 0.35
- composite z-score [20]: 0.332

Compound: O=C1O[C@H](c2ccccc2)[C@H](c2ccccc2)N2[C@H]1[C@@H](C(=O)NC[C@H](O)c1ccccc1)[C@]1(C(=O)Nc3ccc(C#CC4(O)CCCCCC4)cc31)[C@H]2c1ccccc1OCCO
- z-score [1]: -0.509
- z-score [2]: 0.0001
- z-score [3]: -4.63
- z-score [4]: -3.33
- z-score [5]: -4.19
- z-score [6]: -2.67
- z-score [7]: 3.14 (inactive)
- z-score [8]: -0.99
- z-score [9]: -2.01
- z-score [10]: -1.39 (inactive)
- z-score [11]: -2.48
- z-score [12]: 1.6 (inactive)
- z-score [13]: -7.19 (inactive)
- composite z-score [14]: -0.147 (inactive)
- z-score [15]: 2.83 (inactive)
- z-score [16]: 3.43 (inactive)
- z-score [17]: 0.408 (inactive)
- z-score [18]: 0.283 (inactive)
- z-score [19]: -6.96
- composite z-score [20]: 0.165
